GLS inhibitor = qHTS for Inhibitors of Glutaminase (GLS) | Glutaminase kidney isoform, mitochondrial (Homo sapiens), O94925 | GLS enzymatic activity, qHTS titration | Potency, µM (titrated, usually from 45.5 µM), actives largely listed as inhibitors | 410,000 tested, 0.21% active | AID 624170, 2012
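hKGA in 45 mM KH2PO4 pH 8.2, 0.02% Tween-20 with pin-transferred compounds; 1 mM L-glutamine (stock) plus glutamate oxidase/HRP/Amplex Red coupling added. Fluorescence read initially and after 30 min at RT.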
BAZ2B block = qHTS Assay for Inhibitors of BAZ2B | AID 504333, 2011 | 360,000 tested, 4.4% active | Potency, µM (top dose mostly 114 µM), actives largely listed as inhibitors | AlphaScreen BAZ2B-H3K14Ac peptide displacement; also: nearly all actives have a fitted effect of over 60% in size
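Protein-peptide AlphaScreen: BAZ2B 50 nM, b-H3K14Ac 50 nM, 1x PBS pH 7.4 + 0.01% Tween-20. Preincubation 30 min RT; cpd 30 min RT (top 110 uM); beads 20 min RT, light-protected.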
G9a block = qHTS Assay for Inhibitors of Histone Lysine Methyltransferase G9a; Histone-lysine N-methyltransferase EHMT2 (Homo sapiens), Q96KQ7; G9a H3K9 monomethylation, AlphaScreen, 2 h; Potency, µM (series often up to 102 µM), usual class: inhibitors; 350,000 tested, 8.8% active; also: nearly all actives have a fitted effect of over 75% in size
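Quantitative HTS format: methyltransferase activity on a biotin-tagged H3K9 peptide is measured by AlphaScreen, using a rabbit anti-monomethyl-H3K9 antibody with streptavidin donor and anti-IgG acceptor beads. Final levels are 20 nM enzyme, 500 nM peptide, 20 uM SAM; 2 h RT.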
JMJD2A Tudor inh = qHTS Assay for Inhibitors of JMJD2A-Tudor Domain; Lysine-specific demethylase 4A (Homo sapiens), O75164; AlphaScreen JMJD2A-Tudor / H3K4me3 peptide binding; Potency, µM (series often up to 114 µM), usual class: inhibitors; 390,000 tested, 4.4% active; also: nearly all actives have a fitted effect of over 50% in size
HP1b chromo inh = HTS for Inhibitors of HP1-beta Chromodomain Interactions with Methylated Histone Tails | AlphaScreen HP1-beta / biotin-H3K9me3 peptide binding | Potency, µM (titrated, usually from 114 µM), most hits filed as inhibitors | 390,000 tested, 0.56% active; also: nearly all actives have a fitted effect of over 70% in size
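AlphaScreen: HP1-beta (50 nM) preformed 30 min with biotin-H3(1-18)K9me3 peptide (50 nM) in PBS pH 7.4, 0.01% Tween-20. Compound added for 30 min at RT, then streptavidin donor/nickel chelate acceptor beads (10 ug/mL) for 30 min.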
Numbers stand for hits; i = inactive; ? = inconclusive; nt = no result shown; [ ] = dose if it differs, or a comment. Rows were chosen to be rich in hits. Some 10% of all compounds tested hit in one or more screens of this group. Calls follow the shape of the dose curve; as a rule, active = well fitted curve in the direction sought with a large enough effect; inconclusive = small, poorly fitted or top-dose-only effect, or another doubt; inactive = no such curve, though single readings can be large; an effect the other way counts as inactive or inconclusive.

SMILES	GLS inhibitor	BAZ2B block	G9a block	JMJD2A Tudor inh	HP1b chromo inh
COc1ccc(CN2CCN(c3cccc(C)c3C)CC2)cc1OC	nt	56µM	11µM	i	i
CNc1nc(NCc2ccccc2)nc(N)c1[N+](=O)[O-]	i	i	i	i	i
COc1ccc(NC(=S)N(CCN(C)C)Cc2cccs2)cc1	i	i	i	i	i
Cc1cc(C)nc(SCc2nnc(SCC(=O)Nc3nc(-c4ccccc4)cs3)n2-c2ccccc2)n1	i	i	?	79µM	i
Cc1ccc(N(Cc2cc(=O)[nH]c3ccccc23)C(=O)CCl)c(C)c1	i	i	50µM	i	i
COc1ccc(OC)c(S(=O)(=O)N2CCCC(N3CCN(c4ccccc4)CC3)C2)c1 (centres undefined)	i	?	i	i	i
C=Cc1ccc(C(=O)NC2CCCN(Cc3ccccc3F)C2)cc1 (centres undefined)	i	i	i	i	i
COc1cc(SC)ccc1C(=O)OCc1nc2ccsc2c(=O)[nH]1	i	i	i[0.501 µM]	i	i
CNC(=O)c1ccsc1NC(=O)C1CCN(S(=O)(=O)c2cccs2)CC1	i	i	i	i	i
O=C(Nc1nc2ccc(S(=O)(=O)N3CCCC3)cc2s1)c1ccccn1	i	?	12.6µM	?	i
CCC(=O)Nc1cccc(NC(=O)c2cc3ccccc3o2)c1	i	i	i	i[11.4 µM]	i
CC(=O)CCC(=O)NCCc1ccccc1F	i	i	i[12.7 µM]	i	i
C=CCOc1ccc(C(=O)N(Cc2ccc(N(C)C)cc2)C2CCS(=O)(=O)C2)cc1 (centres undefined)	i	?	50µM	?	i
O=C1C2C3C=CC(C3)C2C(=O)N1c1ncn[nH]1 (centres undefined)	i	?	?	50.1µM	?
CCCCn1c(SCC#N)nc2ccccc2c1=O	nt	nt	nt	i	i
CCN(CC)CCN(C(=O)c1ccc2ccccc2c1)c1nc2cc3c(cc2s1)OCO3	i	?	40µM	?	i
Cc1ccc(OCc2nnc(SCC(=O)O)n2N)cc1	i	?	i	i	i
COc1cc2nc(/C=C/c3ccc(N(C)C)cc3)sc2cc1SC	i	22.4µM	?	25.1µM	?
O=C(CSc1nnc(-c2ccccc2F)o1)NC1CCCCC1	i	i	i	i	i
CCc1nn(CCCC(=O)N2CCN(c3cccc(C)c3C)CC2)c(=O)c2cc3occc3n12	i	?	71µM	i	i
O=C(CN1CCSCC1)N/N=C/c1cccc(Cl)c1	i	50.1µM	3.16µM	?	i
COc1ccc(C(=O)/C=C/C(=O)N(Cc2ccc3c(c2)OCO3)C(C(=O)NC2CCCCC2)c2ccncc2)c(O)c1 (centres undefined)	i	?	i	i	i
COc1ccc(-c2nn(CCC(=O)O)cc2/C=C2\SC(N)=NC2=O)cc1OC	i	56µM	?	?	i
C=CCN(CC=C)CC(=O)Nc1ccc(S(N)(=O)=O)cc1	i	i	0.71µM	i	i
COc1ccc(S(=O)(=O)NCc2cccnc2)cc1NC(=O)c1ccc(Cl)cc1	i	i	i	i	i
SMILES	GLS inhibitor	BAZ2B block	G9a block	JMJD2A Tudor inh	HP1b chromo inh
S=c1[nH]nc(-c2ccc(Cl)cc2Cl)n1-c1ccc(Cl)cc1	?	?	nt	i	i
Cc1cc(Cl)ccc1NC(=S)NCc1ccco1	i	i	i	i	i
CCC(C)N(CCNC(=O)CC1Oc2ccc(C)cc2NC1=O)C1CCCCC1 (centres undefined)	i	i	50µM	i	i
Cc1ccc(C2CC(c3cccs3)=NN2C(=O)c2ccco2)o1 (centres undefined)	i	?	35µM	?	i
Cc1nn(Cc2ccccc2)c2c1C(c1ccncc1)C(C#N)=C(N)O2 (centres undefined)	i	i	?	i	i
O=C(CN1CCCCCC1)N/N=C/c1cccc(Cl)c1	i	50.1µM	?	79.4µM	i
